# Test results from paper PMC7826789 (International Journal of Molecular Sciences, 2021).
# Columns and labels:
# Details in all cases: Compound Concentration (nM):1000
# [1] = tested on: CSF1R
# [2] = tested on: CSK
# [3] = tested on: CSNK1A1L
# [4] = tested on: CSNK1A1
# [5] = tested on: CSNK1D
# [6] = tested on: CSNK1E
# [7] = tested on: CSNK1G1
# [8] = tested on: CSNK1G2
# [9] = tested on: CSNK1G3
# [10] = tested on: CSNK2A1
# [11] = tested on: CSNK2A2
# [12] = tested on: T1, CTK
# T1 construct: gene MATK
# [13] = tested on: DAPK1
# [14] = tested on: DAPK2
# [15] = tested on: DAPK3
# [16] = tested on: T2, DCAMKL1
# T2 construct: gene DCLK1
# [17] = tested on: T3, DCAMKL2
# T3 construct: gene DCLK2
# [18] = tested on: T4, DCAMKL3
# T4 construct: gene DCLK3
# [19] = tested on: DDR1
# [20] = tested on: DDR2
# 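Note: KINOMEscan scanMAX binding as percent activity remaining versus control; lower means stronger binding.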
Compound,Percent Control [1] [%],Percent Control [2] [%],Percent Control [3] [%],Percent Control [4] [%],Percent Control [5] [%],Percent Control [6] [%],Percent Control [7] [%],Percent Control [8] [%],Percent Control [9] [%],Percent Control [10] [%],Percent Control [11] [%],Percent Control [12] [%],Percent Control [13] [%],Percent Control [14] [%],Percent Control [15] [%],Percent Control [16] [%],Percent Control [17] [%],Percent Control [18] [%],Percent Control [19] [%],Percent Control [20] [%]
CC1=C(C(=O)Nc2ccc3[nH]ncc3c2)C(c2ccc3ccccc3c2)CC(=O)N1 (centres unmarked) [GSK270822A],82,95,64,91,100,100,92,89,100,80,80,54,95,100,100,90,74,94,79,90
Cl.O=C(Nc1ccc(Oc2ccc3[nH]c(NC(=O)c4ccccc4)nc3c2)cc1)Nc1cc(C(F)(F)F)ccc1F [GW709042A],6.1,96,97,100,87,83,100,100,100,92,72,100,100,100,100,92,96,100,0,16
NS(=O)(=O)c1ccc(N/N=C2\C(=O)Nc3ccc(C(=O)NCc4ccncc4)cc32)cc1 [GW300657X],99,87,60,83,92,98,87,100,67,53,28,97,63,65,51,67,83,72,100,89
Nc1ncnc2occ(-c3ccc(NC(=O)Nc4cc(C(F)(F)F)ccc4F)cc3)c12 [GW770249X],0.2,74,92,100,82,76,98,92,99,100,93,70,100,100,98,78,76,100,0,1.3
CN(C)CCNC(=O)Nc1ccc(N(C)c2ccnc(Nc3ccc(CS(C)(=O)=O)cc3)n2)cc1.Cl [GW830900A],0.6,98,85,79,93,88,90,96,95,78,62,86,94,100,100,89,100,100,73,17
C/C(Nc1ccc(S(N)(=O)=O)cc1)=C1/C(=O)Nc2ccccc21 [GW335962X],100,86,97,67,87,100,88,85,99,57,21,84,94,93,96,80,80,100,95,100
CCn1c(-c2nonc2N)nc2c(C#CC(C)(C)O)nc(OCCNC)cc21.Cl [GSK949675],100,100,100,94,100,100,100,92,100,100,97,100,100,100,100,100,100,66,100,100
CN1CCN(C(=O)c2ccc(NC(=O)Nc3ccc(N(C)c4ccnc(Nc5ccc(CS(C)(=O)=O)cc5)n4)cc3)cc2)CC1.Cl [GW830263A],0,62,100,85,99,75,100,100,100,83,63,100,95,100,100,97,79,100,0,0
Cl.O=C(O[C@H]1CN[C@H](C#Cc2cc3ncnc(Nc4ccc5c(cnn5Cc5ccccc5)c4)c3s2)C1)N1CCOCC1 [GSK200398A],100,67,92,89,91,79,92,100,92,75,70,89,95,100,100,82,100,100,92,100
Cl.O=S1CCN(Cc2ccc(-c3ccc4ncnc(Nc5ccc(OCc6ccccc6)c(F)c5)c4c3)o2)CC1 [GW576924A],100,100,100,100,100,100,100,100,100,84,100,100,100,100,100,89,100,100,100,100
